Data taken from PubChem BioAssay (NCATS).
Results filed as inconclusive are left out. A call without a number means that no potency is given here. Unmarked numbers belong to inactive results. Calls of active or inactive are those of the source. Calls follow the shape of the dose curve; as a rule, active = well fitted inhibition curve with a large enough effect; inconclusive = small, poorly fitted or top-dose-only effect; inactive = no such curve, though single readings can be large or run the other way.

Tests used:
[1] = tested on: Zika virus NS2B-NS3 protease (unlinked complex); test: Primary screen GU Rhodamine qHTS for Zika virus inhibitors: Unlinked NS2B-NS3 protease assay (AID 1347159); also: nearly all actives have a fitted effect of over 60% in size
In short: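 Noncovalent NS2B hydrophilic domain–NS3 protease domain complex (25 nM) preincubated 15 min at room temperature with compounds (up to 114 microM) in 10 mM Tris-HCl pH 8.0, 0.01% Tween 20; 1.5 microM Rhodamine110 substrate added, fluorescence change over 15 min fitted to Hill equation.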

[2] = tested on: Zika virus NS2B-NS3 protease (linked construct); test: Primary screen NINDS Rhodamine qHTS for Zika virus inhibitors (AID 1347160); also: nearly all actives have a fitted effect of over 55% in size
In short: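 Purified linked NS2B-NS3 protease (NS2B hydrophilic domain joined to NS3 protease by flexible linker), 25 nM in 10 mM Tris-HCl pH 8.0, 0.01% Tween 20. Compounds titrated, 15 min preincubation at room temperature; 1.5 microM Rhodamine110 substrate, FITC fluorescence change over 15 min.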

C[C@@H]1O[C@@H](O[C@H]2[C@H](O)[C@@H](O[C@@H]3O[C@H](CO)[C@H](O)[C@H](O)[C@H]3O)[C@H](O[C@H]3CC[C@@]4(C)C(CC[C@]5(C)C4CC=C4[C@@H]6CC(C)(C)CC[C@]6(C(=O)O[C@@H]6O[C@H](CO)[C@@H](O)[C@H](O)[C@H]6O)CC[C@]45C)C3(C)C)O[C@@H]2C(=O)O)[C@H](O)[C@H](O)[C@H]1O (stereo partly drawn)
Potency [1]: inactive | Potency [2]: inactive

C[C@@H]1O[C@@H](O[C@H]2[C@H](OC(=O)[C@]34CCC(C)(C)C[C@H]3C3=CCC5[C@@]6(C)CC[C@H](O[C@@H]7O[C@H](CO[C@@H]8OC[C@H](O)[C@H](O)[C@H]8O[C@@H]8OC[C@@H](O)[C@H](O)[C@H]8O)[C@@H](O)[C@H](O)[C@H]7O)C(C)(C)C6CC[C@@]5(C)[C@]3(C)C[C@H]4O)O[C@H](CO)[C@@H](O)[C@@H]2O)[C@H](O[C@@H]2O[C@H](CO)[C@@H](O)[C@H](O)[C@H]2O)[C@H](O)[C@H]1O[C@@H]1OC[C@@H](O)[C@H](O[C@@H]2OC[C@@H](O)[C@H](O)[C@H]2O)[C@H]1O (stereo partly drawn)
activity change, negative = inhibition [1]: 2.96% [at 19.1 µM] | Potency [2]: inactive

CC1=C(CO)CC(C(C)C2CCC3C4CC=C5CC(OC6OC(COC7OC(CO)C(O)C(O)C7O)C(O)C(O)C6O)CC(O)C5(C)C4CCC23C)OC1=O (stereo not drawn)
Potency [1]: inactive | Potency [2]: inactive

Cc1ncc(Cl)cc1NCc1ccc(C(=O)NC(CC2CCCC2)C(=O)NC2CC2)s1 (stereo not drawn)
Potency [1]: inactive | Potency [2]: inactive

FC(F)(F)c1nnc2c(Sc3ccccc3)nc3ccc(Cl)cc3n12
Potency [1]: inactive | Potency [2]: inactive

CCCCOc1nc(N)c2c(n1)N(Cc1cccc(CN3CCCC3)c1)CC(=O)N2
Potency [1]: inactive | Potency [2]: inactive

H-DPPDPDRFYGMM-NH2
Potency [1]: inactive | Potency [2]: inactive

OC[C@@]1(O)CO[C@@H](OC[C@H]2O[C@@H](OCc3ccccc3)[C@H](O)[C@@H](O)[C@@H]2O)[C@@H]1O
Potency [1]: inactive | Potency [2]: inactive

O=C(O[C@@H]1O[C@H](CO)[C@@H](O)[C@H](O)[C@H]1O)c1ccccc1
Potency [1]: inactive | Potency [2]: inactive

OC[C@H]1O[C@@H](OCc2ccccc2)[C@H](O[C@@H]2OC[C@@H](O)[C@H](O)[C@H]2O)[C@@H](O)[C@@H]1O
Potency [1]: inactive | Potency [2]: inactive

C/C(=C/CO)CC[C@H]1[C@]2(C)C[C@H](O)CC(C)(C)[C@H]2CC[C@]1(C)O
Potency [1]: inactive | Potency [2]: inactive

CC[C@H]1OC(=O)[C@H](C)[C@@H](O[C@H]2C[C@@](C)(OC)[C@@H](O)[C@H](C)O2)C(C)[C@@H](O[C@@H]2O[C@H](C)C[C@H](N(C)C)[C@H]2O)[C@](C)(O)C[C@@H](C)CN(C)[C@H](C)[C@@H](O)[C@]1(C)O (stereo partly drawn)
Potency [1]: inactive | Potency [2]: inactive

C=CC(C)(CC/C=C(\C)C(=O)OC[C@H]1O[C@@H](OC(C)(C=C)CC/C=C(\C)C(=O)O[C@H]2[C@H](O)[C@@H](O)[C@H](OC(C)(C=C)CC/C=C(\C)C(=O)O)O[C@@H]2CO)[C@H](O)[C@@H](O)[C@@H]1O)O[C@@H]1O[C@H](CO)[C@@H](O)[C@H](O)[C@H]1O (stereo partly drawn)
Potency [1]: inactive | Potency [2]: inactive

N#Cc1cc(-c2n[nH]c(-c3ccncc3)n2)ccn1
Potency [1]: inactive | Potency [2]: inactive

COc1cc(C)c(C(=O)O[C@@H]2[C@H](O)[C@@H](CO)O[C@H]2n2ccc(=O)[nH]c2=O)c(OC)c1
Potency [1]: inactive | Potency [2]: inactive

N#Cc1cccc(-c2nc(-c3cccnc3)no2)c1
Potency [1]: inactive | Potency [2]: inactive

COc1cc([C@H]2OC[C@](O)(Cc3ccc(O[C@@H]4O[C@H](CO)[C@@H](O)[C@H](O)[C@H]4O)c(OC)c3)[C@@H]2CO)ccc1O
Potency [1]: inactive | Potency [2]: inactive

CC(=O)O[C@H]1C[C@@H](O)C(C)(C)C2C[C@@H](OC(C)=O)[C@@]3(C)C4=CCC(C(CO)CC(O)C5OC5(C)C)[C@]4(C)CCC3[C@]21C (stereo partly drawn)
Potency [1]: inactive | Potency [2]: inactive

COC(=O)C(CC1CCCC1)c1ccc(S(C)(=O)=O)cc1 (stereo not drawn)
Potency [1]: inactive | Potency [2]: inactive

C=CC(C)(O)CC/C=C(\C)C1CC=C(C)C(=O)O1 (stereo not drawn)
Potency [1]: inactive | Potency [2]: inactive

C=C1CC2C3(C)C=CC(=O)OC(C)(C)C3CC(OC(C)=O)C2(C)C2C(=O)OC(C)C(=O)C12C (stereo not drawn)
Potency [1]: inactive | Potency [2]: inactive

CC1CC(O)/C=C/C(O)/C=C\C(=O)O1 (stereo not drawn)
Potency [1]: inactive | Potency [2]: inactive

CN1C(=O)N(c2cc(Cl)cc(Cl)c2)C(=O)[C@@]1(C)Cc1ccc(Br)cc1
Potency [1]: inactive | Potency [2]: inactive

COc1ccc(/C=C/C(=O)O[C@@H]2[C@@H](OC(C)=O)[C@@H](OC(C)=O)[C@H](O[C@H]3[C@@H]4C=CO[C@@H](O[C@@H]5O[C@H](CO)[C@@H](O)[C@H](O)[C@H]5O)[C@@H]4[C@@]4(CO)O[C@@H]34)O[C@H]2C)cc1
Potency [1]: inactive | Potency [2]: inactive
